Measured values published in PubChem BioAssay (NCI).
This is part of a sample that, as a whole, favours compounds with a hit. Of some 79,000 tested, about 15% had one in any assay. Activity calls are given as the source filed them. Cut-off read from the data, not from the text of the source: active = growth inhibition above about 70%; inactive = the rest.

Key:
[1] = NCI Yeast Anticancer Drug Screen. Data for the rad50 strain (AID 155);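 note: 0% = growth of vehicle-only cultures of the same strain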; settings: S. cerevisiae rad50 strain growth inhibition, active compounds read high
Method in brief: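 Vehicle-treated cultures provide the reference for the growth inhibition reported for compound-exposed, repair-deficient yeast.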

[2] = NCI Yeast Anticancer Drug Screen. Data for the mec2-1 strain (AID 157); settings: S. cerevisiae mec2-1 strain, active compounds read high
Method in brief: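 Yeast mec2-1 mutant treated with compound. Readout: growth inhibition vs vehicle controls.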

[3] = NCI Yeast Anticancer Drug Screen. Data for the sgs1 mgt1 strain (AID 161);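 note: 0% = growth of cultures given vehicle only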; settings: S. cerevisiae sgs1 mgt1 strain, active compounds read high
Method in brief: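 Read-out: growth inhibition vs vehicle controls. Cells: mutant yeast strain deficient in DNA damage repair.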

[4] = NCI Yeast Anticancer Drug Screen. Data for the cln2 rad14 strain (AID 165);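 note: 0% = growth equal to vehicle treated cultures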; settings: S. cerevisiae cln2 rad14 strain, active compounds read high
Method in brief: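 cln2 rad14 yeast strain; compound exposure; growth inhibition read vs vehicle controls.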

[5] = NCI Yeast Anticancer Drug Screen. Data for the bub3 strain (AID 167); settings: S. cerevisiae bub3 mutant strain, active compounds read high
Method in brief: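 Mutant yeast screening strain plus compound; vehicle-treated cultures serve as the 0% inhibition reference.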

[6] = NCI Yeast Anticancer Drug Screen. Data for the mlh1 rad18 strain (AID 175); settings: S. cerevisiae mlh1 rad18 strain growth inhibition, active compounds read high
Method in brief: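 Yeast w/ defined DNA-repair lesions; compound exposure; growth vs vehicle controls → % inhibition.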

[7] = at 5.0 µM (retest, dose inferred, filed as 0.5)
[8] = at 50.0 µM (retest, dose inferred, filed as 5.0)

Measured: growth inhibition

CC(C)c1cc(=O)c2cc3[nH]c4ccccc4c3cc2[nH]1
active: [1]; [8] 92% | [2]; [8] 87% | [3]; [8] 96% | [4]; [8] 81% | [5]; [8] 94% | [6]; [8] 86%
inactive: [1]; [7] -2% | [1]; at 50.0 µM 49.9% | [2]; [7] -2% | [2]; at 50.0 µM 52.8% | [3]; [7] -69% | [3]; at 50.0 µM 50.9% | [4]; [7] -18% | [4]; at 50.0 µM 68.5% | [5]; [7] -2% | [5]; at 50.0 µM 10.6% | [6]; [7] -9% | [6]; at 50.0 µM 54.2%

Cc1nc2ccc(NCCN(C)C)c3c(=O)c4cc(O)ccc4n1c23
inactive: [1]; [7] 25% | [1]; [8] 63% | [1]; at 50.0 µM -20.4% | [2]; [7] -3% | [2]; [8] 12% | [2]; at 50.0 µM 20.4% | [3]; [7] -4% | [3]; [8] 16% | [3]; at 50.0 µM -4.45% | [4]; [7] 3% | [4]; [8] 16% | [4]; at 50.0 µM 11.2% | [5]; [7] 13% | [5]; [8] 13% | [5]; at 50.0 µM 1.4% | [6]; [7] -3% | [6]; [8] 20% | [6]; at 50.0 µM 61.4%

Nc1cc(Cl)ccc1S
active: [1]; [7] 79% | [1]; at 50.0 µM 99.5% | [2]; [7] 99% | [2]; [8] 89% | [2]; at 50.0 µM 99.5% | [3]; [7] 83% | [3]; at 50.0 µM 99.5% | [4]; at 50.0 µM 99% | [5]; [8] 91% | [5]; at 50.0 µM 99.3% | [6]; [7] 83% | [6]; [8] 75% | [6]; at 50.0 µM 99.5%
inactive: [1]; [8] 48% | [3]; [8] 47% | [4]; [7] 25% | [4]; [8] 53% | [5]; [7] 31%

CCOC(=O)/C(=C\n1c(=O)sc2ccccc21)C(=O)c1ccccc1
active: [3]; at 50.0 µM 74.8%
inactive: [1]; [7] 18% | [1]; [8] 24% | [1]; at 50.0 µM 24.6% | [2]; [7] 19% | [2]; [8] 55% | [2]; at 50.0 µM 50.5% | [3]; [7] 27% | [3]; [8] 64% | [4]; [7] 22% | [4]; [8] 26% | [4]; at 50.0 µM 19.5% | [5]; [7] 21% | [5]; [8] 57% | [5]; at 50.0 µM 7.95% | [6]; [7] 20% | [6]; [8] 41% | [6]; at 50.0 µM 36.2%

Cc1cnc2cccc(Cl)c2c1Cl
inactive: [1]; [7] 3% | [1]; [8] 27% | [2]; [7] 17% | [2]; [8] 11% | [2]; at 50.0 µM 28.4% | [3]; [7] 19% | [3]; [8] 6% | [3]; at 50.0 µM 35.5% | [4]; [7] -42% | [4]; [8] 4% | [4]; at 50.0 µM 34% | [5]; [7] -4% | [5]; [8] 14% | [5]; at 50.0 µM 27% | [6]; [7] -15% | [6]; [8] 31% | [6]; at 50.0 µM 20.6%
active: [1]; at 50.0 µM 80.8%

O=C1C2Nc3ccccc3SC2C(=O)N1c1ccccc1C(F)(F)F (stereo not given)
active: [1]; at 50.0 µM 73.8% | [6]; at 50.0 µM 73.2%
inactive: [1]; [7] 3% | [1]; [8] 35% | [2]; [7] 3% | [2]; [8] 11% | [2]; at 50.0 µM 12.5% | [3]; [7] 16% | [3]; [8] 24% | [3]; at 50.0 µM 47.4% | [4]; [7] 2% | [4]; [8] 11% | [4]; at 50.0 µM 46.5% | [5]; [7] -1% | [5]; [8] 29% | [5]; at 50.0 µM 13.7% | [6]; [7] 7% | [6]; [8] 44%

O=C(Nc1ccc(Cl)cc1Cl)C1C(=O)OC2(CCCCC2)OC1=O
inactive: [1]; [7] 24% | [2]; [7] 38% | [3]; [7] 30% | [3]; at 50.0 µM 55.6% | [4]; [7] 37% | [4]; at 50.0 µM 62.8% | [5]; [7] 45% | [5]; at 50.0 µM 62.3% | [6]; [7] 37%
active: [1]; [8] 96% | [1]; at 50.0 µM 84.5% | [2]; [8] 98% | [2]; at 50.0 µM 89.8% | [3]; [8] 97% | [4]; [8] 98% | [5]; [8] 98% | [6]; [8] 97% | [6]; at 50.0 µM 87.2%

Cc1ccc2c(c1)NC(=O)C(N=[N+]=[N-])(c1ccccc1)C2=O (stereo not given)
active: [1]; [8] 97% | [1]; at 50.0 µM 89.8% | [2]; [8] 93% | [2]; at 50.0 µM 91.3% | [3]; [8] 97% | [3]; at 50.0 µM 90.2% | [4]; [8] 71% | [4]; at 50.0 µM 91.3% | [5]; [8] 98% | [5]; at 50.0 µM 92.3% | [6]; [8] 98% | [6]; at 50.0 µM 70.4%
inactive: [1]; [7] -25% | [2]; [7] -2% | [3]; [7] -1% | [4]; [7] 10% | [5]; [7] -7% | [6]; [7] -4%

COc1ccc2ccnc(Cc3ccc(OCc4ccccc4)c(OC)c3)c2c1
inactive: [1]; [7] 42% | [1]; [8] 42% | [2]; [7] 27% | [2]; [8] 27% | [3]; [7] 28% | [3]; [8] 28% | [4]; [7] 12% | [4]; [8] 12% | [5]; [7] 28% | [5]; [8] 28% | [6]; [7] 29% | [6]; [8] 29%
active: [1]; at 50.0 µM 89.5% | [2]; at 50.0 µM 87.3% | [3]; at 50.0 µM 89.7% | [4]; at 50.0 µM 87% | [5]; at 50.0 µM 86.5% | [6]; at 50.0 µM 86%

CCCC(CC)c1c(O)c(O)c(C(CC)CCC)c(C(CC)CCC)c1C(CC)CCC (stereo not given)
inactive: [1]; [7] 4% | [2]; [7] -12% | [2]; [8] 52% | [3]; [7] -10% | [4]; [7] 18% | [5]; [7] -1% | [5]; [8] 59% | [6]; [7] -13%
active: [1]; [8] 76% | [1]; at 50.0 µM 95.5% | [2]; at 50.0 µM 97.3% | [3]; [8] 76% | [3]; at 50.0 µM 97.9% | [4]; [8] 72% | [4]; at 50.0 µM 97.7% | [5]; at 50.0 µM 97.2% | [6]; [8] 87% | [6]; at 50.0 µM 96%
